The values that follow come from PubChem BioAssay AID1259421 (Broad Institute, 2018).

Each structure is given as a SMILES string. Values joined by “and” are separate entries in the source; they are usually repeats but may differ in a detail not shown here. Equal entries are not always repeated. Out of some 6,400 compounds screened, about 610 (9.5%) were called active. Rule as the data show it: active = activity change below about -70%; inconclusive = no clear call, values can overlap the other calls; inactive = above that. This excerpt belongs to a sample that is enriched for actives. Where a structure was tested more than once in an assay, its records may differ in their call. *1 amine or outer side, *2 acyl side, *3 side chain or, on linkers, in order; H or OH if unused. Where a SMILES comes first, the peptide text is derived from it. [ ]: non-standard residue; d: D form. LeuΨ(S-CHOHCH2)Ala = CC(C)C[C@H](N[*:1])[C@@H](O)C[C@@H](C)C(=O)[*:2]

This test is described as follows: Toxoplasma gondii ME49Luc growth in HeLa cells, luciferase, no IFN-y, primary screen (AID 1259421). The conditions noted are these: T. gondii ME49Luc in HeLa, 72 h, stronger effect = lower value, concentration not given here.
For the compound `COc1ccc2c(c1)OC1(O)COc3cc(OC)c(OC)cc3C1=C2` (stereo not given), the activity change, negative = inhibition was 10.6% (inactive). For `C[C@@H]1CC2C3C[C@H](F)C4=CC(=O)C=C[C@]4(C)[C@@]3(F)[C@@H](O)C[C@]2(C)[C@@]1(O)C(=O)CO` (stereo not given in full) the value was 1.95% (inactive). For the compound `CC(C)c1c(C(=O)Nc2ccccc2)c(-c2ccccc2)c(-c2ccc(F)cc2)n1CC[C@@H](O)C[C@@H](O)CC(=O)O`, the activity change, negative = inhibition was 9.33% (inactive). `CC(C)C[C@H](NC(=O)[C@H](CC(N)=O)NC(=O)[C@@H](NC(=O)[C@@H](N)CCC(=O)O)C(C)C)[C@@H](O)C[C@@H](C)C(=O)N[C@@H](C)C(=O)N[C@@H](CCC(=O)O)C(=O)N[C@@H](Cc1ccccc1)C(=O)O` (H-EVN[LeuΨ(S-CHOHCH2)Ala]AEF-OH): the activity change, negative = inhibition was 3.01% (inactive). Turning to `OCCOCCN1CCN(C(c2ccccc2)c2ccc(Cl)cc2)CC1` (stereo not given), the activity change, negative = inhibition is -71.5% (active). As for `CC(=O)N[C@H]1CSSC[C@@H](C(N)=O)NC(=O)[C@H](C(C)C)NC(=O)[C@H](C)NC(=O)[C@H](Cc2cnc[nH]2)NC1=O`, the activity change, negative = inhibition is -4.46% (inactive). Turning to `O=C(O)c1ccc2c3c1cccc3c(=O)n1c3ccccc3nc21`, the activity change, negative = inhibition was 9.96% (inactive). For `CO/N=C(/C(=O)NC1C(=O)N2C(C(=O)O)=C(C[N+]3(C)CCCC3)CSC12)c1csc(N)n1` (stereo not given) the value was 6.5% (inactive). Take `O=C1Cc2cc(Cl)ccc2N1`: the activity change, negative = inhibition was 8.1% (inactive). Consider `O=C(O)c1ccc2nc(-c3cc(Cl)cc(Cl)c3)oc2c1`, for which the activity change, negative = inhibition was 84.3% (inactive). The value for `C=C[C@@](C)(/C=C/c1ccc(O)cc1)CCC=C(C)C` was 11.8% (inactive); that for `CCn1c(N)c(C(=O)NC)c(=O)c2ccc(C#C[C@@](C)(O)COC)nc21` was 13.3% (inactive).

Consider `CNC(=O)[C@H]1O[C@@H](n2cnc3c(NCc4cccc(I)c4)nc(Cl)nc32)[C@H](O)[C@@H]1O`, for which the activity change, negative = inhibition is -25.8% (inactive). In the case of `Nc1nc(NCC2CCC(CNS(=O)(=O)c3cccc4ccccc34)CC2)nc2ccccc12` (stereo not given), the activity change, negative = inhibition is -76.7% (active) and -41.2% (inactive). Turning to `CCC(=O)O[C@@H](OP(=O)(CCCCc1ccccc1)CC(=O)N1C[C@H](C2CCCCC2)C[C@H]1C(=O)O)C(C)C` (stereo not given in full), the activity change, negative = inhibition was 11.7% (inactive). Regarding `COc1cc2ncnc(Nc3cccc(Cl)c3)c2cc1OC`, the activity change, negative = inhibition is -46.3% (inactive). For the compound `CC1(C)SC2C(NC(=O)[C@H](NC(=O)N3CCNC3=O)c3ccccc3)C(=O)N2C1C(=O)O` (stereo not given in full), the activity change, negative = inhibition was 33.6% (inactive).

Turning to `O=C1CC[C@@H](C(=O)O)N1`, the activity change, negative = inhibition is 4.43% (inactive). Consider `CC(C)C1CCC(C(=O)N[C@H](Cc2ccccc2)C(=O)O)CC1` (stereo not given in full), for which the activity change, negative = inhibition was 20.3% (inactive). With `CC(C)N=C(N)/N=C(\N)Nc1ccc(Cl)cc1`, the activity change, negative = inhibition was 13.8% (inactive) and 11.1% (inactive). On to `C=C1CCC2[C@](C)(CO)[C@H](O)CC[C@@]2(C)[C@@H]1C/C=C1/C(=O)OC[C@H]1O` (stereo not given in full), for which the activity change, negative = inhibition is 9.67% (inactive).

As for `Cc1nc(NC(=O)N2CCC[C@H]2C(N)=O)sc1-c1csc(C(C)(C)C)n1`, the activity change, negative = inhibition is 17.5% (inactive). Turning to `COCCCCC(=NOCCN)c1ccc(C(F)(F)F)cc1`, the activity change, negative = inhibition is 4.87% (inactive). Consider `CN1C/C=C/CCOc2cccc(c2)-c2ccnc(n2)Nc2cccc(c2)C1`, for which the activity change, negative = inhibition was -90% (active).

With `CN=C(NC)NCc1ccc(OC)cc1`, the activity change, negative = inhibition is 0.956% (inactive).

`Cc1[nH]c2ccccc2c1CCNC(=O)c1cccs1`: the activity change, negative = inhibition was 9.58% (inactive). In the case of `O=C1NC(O)CCN1[C@@H]1O[C@H](CO)[C@@H](O)[C@H]1O` (stereo not given in full), the activity change, negative = inhibition is -5.72% (inactive). In the case of `C[C@@H]1O[C@@H](OC[C@H]2OC(Oc3c(-c4ccc(O)c(O)c4)oc4cc(O)cc(O)c4c3=O)[C@H](O)[C@@H](O)[C@@H]2O)[C@H](O)[C@H](O)[C@H]1O` (stereo not given in full), the activity change, negative = inhibition was 0.376% (inactive).

For the compound `O=c1[nH]nc(Sc2ncc([N+](=O)[O-])s2)n1-c1ccc2c(c1)OCCO2`, the activity change, negative = inhibition is 34.4% (inactive). Consider `COc1ccc(N2CCOCC2)c2sc(NC(=O)N3CCC(C)(O)CC3)nc12`, for which the activity change, negative = inhibition was 12.2% (inactive). Take `CC(=O)OCC(=O)[C@H]1CCC2C3CCC4=CC(=O)CC[C@]4(C)C3CC[C@@]21C` (stereo not given in full): the activity change, negative = inhibition is 0.487% (inactive). Consider `C[C@@H](O)CNC(C)(C)CC(=O)N[C@@H]1CCc2ccccc2N(Cc2ccc(-c3ccccc3-c3nn[nH]n3)cc2)C1=O`, for which the activity change, negative = inhibition is 8.07% (inactive). For `CCCCCCCCc1ccc(CCC(N)(CO)CO)cc1` the value was -79.3% (active) and -52.1% (inactive); for `Oc1c(I)cc(I)c2cccnc12`, -8.85% (inactive) and -77.3% (active). As for `COc1ccc(-c2cc(=O)c3c(O)cc(O[C@@H]4O[C@@H](CO[C@@H]5O[C@H](C)[C@@H](O)[C@H](O)[C@H]5O)[C@H](O)[C@@H](O)[C@H]4O)cc3o2)cc1O`, the activity change, negative = inhibition is 6.66% (inactive). Turning to `Nc1ccc(-c2cccc3c(=O)cc(N4CCOCC4)oc23)cc1`, the activity change, negative = inhibition was 3.1% (inactive) and -4.84% (inactive). In the case of `CC(C)c1ccc2c(c1)CCC1C(C)(C(N)=O)CCCC21C` (stereo not given), the activity change, negative = inhibition is 39.8% (inactive). Regarding `CC(C)OC(=O)[C@H](C)N[P@@](=O)(OC[C@H]1O[C@@H](n2ccc(=O)[nH]c2=O)[C@](C)(F)[C@@H]1O)Oc1ccccc1`, the activity change, negative = inhibition was 5.02% (inactive) and 18.5% (inactive). On to `CC(=O)c1c(O)cc(O)cc1O`, for which the activity change, negative = inhibition was 6.7% (inactive). For the compound `COC(=O)c1c(C)c2c(c(C)c1O)OC(=O)c1c(C)c(Cl)c(O)c(Cl)c1O2`, the activity change, negative = inhibition is -3.73% (inactive). On to `COc1ccc2nc([S@@](=O)Cc3ncc(C)c(OC)c3C)[nH]c2c1`, for which the activity change, negative = inhibition is -6.99% (inactive) and 19.3% (inactive). For `CC1(COc2ccc3c(c2)ncn3-c2ccc3cccc(N4CCC(N)CC4)c3n2)COC1` the value was -73.4% (active). Consider `Cc1ccc(C(=O)Nc2ccc(Oc3cc4cnn(C)c4cc3-c3cn[nH]c3)c(F)c2)c(=O)n1-c1ccc(F)cc1`, for which the activity change, negative = inhibition is -82.1% (active). On to `C[C@]12CC[C@@H]3c4ccc(O)cc4CC[C@H]3[C@@H]1CCC2=O`, for which the activity change, negative = inhibition was -66.6% (inactive) and -57.7% (inactive). On to `CO[C@@H]1COCC[C@@H]1N[C@@H]1CC[C@@](C(=O)N2CCc3ncc(C(F)(F)F)cc3C2)(C(C)C)C1`, for which the activity change, negative = inhibition was 3.98% (inactive). Take `COc1ccc2cc1Oc1ccc(cc1)C[C@H]1c3c(cc4c(c3Oc3cc5c(cc3OC)CCN(C)[C@@H]5C2)OCO4)CCN1C`: the activity change, negative = inhibition is 12.1% (inactive) and -4.88% (inactive).

Turning to `COc1cc2c(cc1-c1c(C)noc1C)ncc1[nH]c(=O)n([C@H](C)c3ccccn3)c12`, the activity change, negative = inhibition is -91.9% (active). In the case of `Nc1nc(=S)c2[nH]cnc2[nH]1`, the activity change, negative = inhibition is -77.5% (active).

In the case of `COc1ccc(CCN(C)CCCOc2ccc(S(=O)(=O)c3c(C(C)C)c4ccccc4n3C)cc2)cc1OC`, the activity change, negative = inhibition is -76.5% (active). As to `Nc1ncnc2c1c(-c1cnc3[nH]ccc3c1)nn2C1CCCC1`, the activity change, negative = inhibition was -82.4% (active).
